# Shown is part of a subset that was picked to be rich in hits.
# Shiga inhibitor = A qHTS for Small Molecule Inhibitors of Shiga Toxin; Vero cells, Shiga toxin protein synthesis inhibition reporter; inhibition, % at 38.7 µM; hit rate 9.2% among 290,000; AID 2315, 2010; in the data active = inhibition mostly above about 28%, no sharp cut-off; inactive = mostly below about 43%; also: 0% is about no effect
# LmPK inh = qHTS Assay for Inhibitors of Leishmania Mexicana Pyruvate Kinase (LmPK). Potency, µM (doses to about 57.5 µM), for inactives: at the highest dose activity change, negative = inhibition, actives largely listed as inhibitors. Q27686. purified LmPK, Kinase-Glo ATP luminescence, 1 h. hit rate 0.37% among 290,000; also: potency is read from the fitted curve at half-maximal effect; % is scaled to controls: 0 for no effect and ±100 for the full control effect
# Target sequence (Q27686 whole entry, looked up): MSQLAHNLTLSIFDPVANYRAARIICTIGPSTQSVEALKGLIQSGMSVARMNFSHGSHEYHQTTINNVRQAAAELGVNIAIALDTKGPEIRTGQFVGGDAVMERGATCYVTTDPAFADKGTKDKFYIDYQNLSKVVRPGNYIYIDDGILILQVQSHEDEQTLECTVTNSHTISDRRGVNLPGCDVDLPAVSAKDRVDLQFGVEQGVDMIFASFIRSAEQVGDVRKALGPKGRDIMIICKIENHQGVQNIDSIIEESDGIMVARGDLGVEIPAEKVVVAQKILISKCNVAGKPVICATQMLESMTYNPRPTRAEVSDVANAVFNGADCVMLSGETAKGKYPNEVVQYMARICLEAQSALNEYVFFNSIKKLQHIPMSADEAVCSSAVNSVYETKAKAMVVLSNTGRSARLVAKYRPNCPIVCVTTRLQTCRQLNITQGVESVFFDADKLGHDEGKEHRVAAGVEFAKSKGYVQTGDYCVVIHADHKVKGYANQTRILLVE
#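 Kinase-Glo luminescence read after 1 h RT reaction of 0.1 nM LmPK with 0.5 mM PEP and 0.1 mM ADP. Activity scaled between uninhibited and enzyme-free controls.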
# Giardia FBPA inh = qHTS Assay for Inhibitors of Fructose-1,6-bisphosphate Aldolase from Giardia Lamblia. purified Giardia FBPA. Potency, µM (titrated, usually from 59.6 µM), for inactives: at the top dose activity, negative = inhibition, hits mostly inhibitors. hit rate 0.71% among 290,000. AID 2451, 2010; also: potency is read from the fitted curve at half-maximal effect; % is scaled to controls: 0 for no effect and ±100 for the full control effect; nearly all actives have a fitted effect of over 55% in size
#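 Giardia FBPA (40 nM reagent) was preincubated 10 min at RT with compound (up to 57.5 uM final), then substrate plus GAPDH/TPI/NAD/arsenate coupling system with diaphorase/resazurin was added; resorufin fluorescence (525/598 nm) was read after 20 min.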
# TbPYK inhibitor = qHTS of Trypanosoma Brucei Inhibitors. TbPYK enzyme, Kinase-Glo Plus ATP luminescence, 45 min. Potency, µM (top dose mostly 76.8 µM), without a hit: at the top dose activity, negative = inhibition, actives largely listed as inhibitors. hit rate 0.12% among 410,000. AID 624173, 2012; also: potency is read from the fitted curve at half-maximal effect; % is scaled to controls: 0 for no effect and ±100 for the full control effect; nearly all actives have a fitted effect of over 50% in size
#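 Screened from lowest to highest concentration, compounds were pinned into TbPYK/substrate mixtures, and ADP (130 uM final) was added. Plates sat at room temperature for 45 min prior to Kinase-Glo Plus detection by luminescence.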
# RE007 growth inh = qHTS Assay for Inhibitors of the HIV-1 protein Vpr | Potency, µM (doses to about 92.2 µM), for the others: top-dose activity change, negative = less growth, hits mostly inhibitors | AID 651644, 2012 | hit rate 0.21% among 360,000 | S. pombe RE007 Vpr strain, BacTiter-Glo ATP luminescence, 24 h; active = well fitted falling curve with a large enough effect; inconclusive = small, poorly fitted or top-dose-only effect; inactive = no such curve, though single readings can be large or run the other way; also: potency is read from the fitted curve at half-maximal effect; % is scaled to controls: 0 for no effect and ±100 for the full control effect; nearly all actives have a fitted effect of over 50% in size
#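 Fission yeast strain RE007, carrying one chromosomally integrated HIV-1 vpr copy, was seeded at OD 0.01 in PMG+AL medium with 23 nL pinned compound. After 24 h at 30 °C and 99% humidity, viability was read by BacTiter-Glo luminescence.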
# Cycloheximide cs = Cycloheximide Counterscreen for Small Molecule Inhibitors of Shiga Toxin. max response, %. hit rate 12% among 300,000. AID 2314, 2010. cell reporter, cycloheximide protein synthesis inhibition counterscreen; in the data active = max response mostly above about 13%, no sharp cut-off; inactive = mostly below about 14%; also: read at 38.3 µM for the half of the compounds with a filed dose; 0% is about no effect
# * hit, by the source's call; u = inconclusive; x = not tested or not shown; + = active, no number; [ ] = dose if it differs, or a comment. Unless noted, calls follow the shape of the dose curve; as a rule, active = well fitted curve in the direction sought with a large enough effect; inconclusive = small, poorly fitted or top-dose-only effect, or another doubt; inactive = no such curve, though single readings can be large; an effect the other way counts as inactive or inconclusive.
SMILES,Shiga inhibitor,LmPK inh,Giardia FBPA inh,TbPYK inhibitor,RE007 growth inh,Cycloheximide cs
O=c1c2c([nH]c3ccc(Br)cc13)CCCC2,-3,2%,0%,-8%,-5%,-3
CCc1ccc(CN2CCN(c3ncccn3)CC2)cc1,x,8%,u,8%,0%,26*
Cc1ccc(NC(=O)c2cnccn2)c(C)c1,38*,0%,-2%,-9%,1%,21*
CCc1nnc(NC(=O)c2ccc3ccccc3n2)s1,70*,-19%,u,-15%,-7%,45*
COc1ccc(/C=C/C(=O)c2ccncc2)c2ccccc12,2,-2%,u,7%,u,7
CCCCC/C=C\C[C@@H](O)/C=C/C=C\C/C=C\CCCC(=O)O,x,x,6%,x,x,x
Cc1ccc(-c2ocnc2C(=O)Nc2nc(C)cs2)cc1,x,6%,-18%,-5%,-4%,72*
CCN(CC)c1ccc(/C=N/NC(=O)c2ccc3nc[nH]c3c2)c(O)c1,16,0%,17%,-4%,-6%,-3
O=C(CSc1ncnc2nc[nH]c12)c1ccc([N+](=O)[O-])cc1,-2,1%,u,-5%,14%,2
C=C(C)COc1ccc2c(C)c(CCC(=O)NC3CC3)c(=O)oc2c1,19,-2%,6%,11%,-1%,22*
CC(=O)c1ccc(Nc2nc(-c3cccnc3)cs2)cc1,20,1%,-6%,1%,5%,22*
CC(=O)OC[C@@H]1O[C@@H](O/N=C2/C[C@@H](O)[C@@H](O)[C@@H]3[C@@H]4C(=O)N(C(C)(C)C)C(=O)[C@H]4CC[C@@H]23)[C@H](OC(C)=O)[C@H](OC(C)=O)[C@@H]1OC(C)=O,x,x,-2%[12.9 µM],x,x,x
Fc1ccccc1CSc1nnc(-c2ccccc2)o1,75*,-8%,0%,2%,u,50*
O=C(CSc1n[nH]c(=O)[nH]c1=O)Nc1cccc(S(=O)(=O)N2CCOCC2)c1,3,-1%,7%,0%,23%,-3
CCCCNC(=O)c1cnn2c(C)c(Cc3c(F)cccc3Cl)c(C)nc12,x,x,x,0%,x,x
O=C1N(c2ccc(Cl)cc2)C(c2cccnc2)N2CCCN12 (stereo not drawn),108*,-6%,8%,2%,-3%,26
Cc1cccc(NC(=O)CN2C(=O)N/C(=C/c3ccc(C)o3)C2=O)c1,12,11%,-24%,u,-13%,-2
COc1ccc2oc(=O)c(-c3csc(Nc4ccc(O)cc4)n3)cc2c1,85*,2%,-6%,-8%,0%,46*
Cc1cccc(NCc2ccccc2)c1,22,6%,1%,2%,-1%,5
Cc1cnc(NC(=O)c2cncc(Br)c2)s1,53*,-7%,-1%,-4%,1%,30*
CCCCC(=O)Nc1cc(C)c(O)c(-c2nc3ncccc3o2)c1,x,x,x,1%,x,x
Cc1cccc(NC(=O)c2cnc3sccn3c2=O)n1,x,x,x,0%,-6%,x
Cc1ccc2c(c1)N(C(=O)N1CCC(C(=O)NC3CCCCCC3)CC1)CCO2,x,x,x,-2%,x,x
C/C(=N/NC(=O)Cc1cccs1)c1ccco1,27*,6%,-3%,u,-3%,22*
COc1ccccc1CNC(=O)CN1C(=O)COc2ccc(S(=O)(=O)NC3CCCC3)cc21,-10,-2%,1%,3%,3%,21*
SMILES,Shiga inhibitor,LmPK inh,Giardia FBPA inh,TbPYK inhibitor,RE007 growth inh,Cycloheximide cs
CC1CCCN(C2(O)C(=O)Nc3c(C(F)(F)F)cccc32)C1 (stereo not drawn),24,2%,1%,6%,22%,9.4*
Cc1ccc(NC(=O)c2sc3nc[nH]c(=O)c3c2C)c(C)c1,23,4%,5%,-6%,-6%,27*
COc1ccc(N=Cc2cc3c(cc2O)OC(N)=C(C#N)C3c2ccccc2)cc1 (stereo not drawn),-10,-3%,u,4%,-9%,11*
CCOc1ccc(NC(=O)c2sc(-n3nc(C)c(Cc4ccc(Cl)cc4)c3C)nc2C)cc1,x,x,x,-1%,x,x
O=C(NCc1ccc(Cl)cc1)c1cc2c(s1)-c1ccccc1SC2,x,x,x,-9%,x,x
CSCC[C@H](NC(=O)CNC(=O)CNC(=O)[C@H](CO)NC(=O)[C@H](CCCNC(=N)N)NC(=O)[C@H](CO)NC(=O)[C@H](CC(C)C)NC(=O)[C@H](CC(C)C)NC(=O)CNC(=O)[C@H](C)NC(=O)[C@H](CC(C)C)NC(=O)[C@H](CCCNC(=N)N)NC(=O)[C@H](Cc1cnc[nH]1)NC(=O)[C@@H](NC(=O)[C@@H](N)C(C)C)[C@@H](C)O)C(=O)N[C@H](C(=O)N[C@@H](CCCCN)C(=O)N[C@@H](CO)C(=O)N[C@@H](CC(N)=O)C(=O)N[C@@H](Cc1ccccc1)C(=O)N[C@H](C(=O)N1CCC[C@H]1C(=O)N[C@H](C(=O)N[C@@H](CC(N)=O)C(=O)N[C@H](C(=O)NCC(=O)N[C@@H](CO)C(=O)N[C@@H](CCCCN)C(=O)N[C@@H](C)C(=O)N[C@@H](Cc1ccccc1)C(N)=O)C(C)C)[C@@H](C)O)C(C)C)C(C)C,8,x,6%,x,x,-4
Cc1cc(C(=O)Nc2ccc3c(c2)CCC3)ccc1[N+](=O)[O-],x,x,x,-9%,5%,x
CC(C)[C@@H](OCc1ccccc1)[C@H](C)/C=N\O[C@@H](C)c1cn([C@@H]2COC[C@@H]2O)nn1,x,x,0%[12.9 µM],x,x,x
CC(=O)Nc1ccn(C2OC(C(COC(C)=O)NC(=O)C(Cc3ccccc3)NC(=O)OC(C)(C)C)C(OC(C)=O)C2OC(C)=O)c(=O)n1 (stereo not drawn),2,x,0%,x,x,-5
CC1=NN(c2ccccc2)C(=O)/C1=C\C=C\c1ccccc1,-3,-2%,-13%,0%,6%,-4
CC(=O)NC(c1ccccc1)c1nc(-c2ccc(S(C)(=O)=O)cc2)cs1 (stereo not drawn),x,x,x,-13%,3%[18.4 µM],x
c1ccc(Oc2ncnc3oc(-c4ccccc4)cc23)cc1,2,1%,4%,3%,8%,-1
CCCCCn1cnc2c(sc3nc4c(cc32)CSC(C)(C)C4)c1=O,150*,1%,0%,1%,2%,61*
Cc1ccc2c(CC(=O)Nc3ccc(N4CCN(C)CC4)cc3C)coc2c1,47,-3%,3%,-1%,-22%,18*
CCOc1ccc(S(=O)(=O)N(CC(=O)Nc2ccc(OC)c(Cl)c2)c2ccccc2)cc1,x,x,x,-1%,x,x
CCOC(=O)Cc1csc(NC(=O)c2ccc(C)o2)n1,52*,-8%,0%,-7%,-3%,22*
CC(C)(C)c1cc(-c2nc(N)nc(N)n2)cc(C(C)(C)C)c1,-8,0%,-1%,-6%,10%,-1
CC(=O)c1nn(-c2ccc(OC(F)(F)F)cc2)nc1Nc1ccc(C)cc1,x,x,x,0%,x,x
O=C(/C=C/c1ccc(Cl)cc1)c1cccnc1,-13,-4%,-5%,-10%,28µM*,-2
O=C(Nc1nc(-c2ccccc2)cs1)c1ccccc1F,62*,5%,4%,2%,-21%,41*
CCc1ccc(NC(=O)COc2ccc(F)cc2C(=O)c2cnn(-c3ccccc3)c2)cc1,+,0%,-2%,-9%,-4%,27*
CCOc1ccc(/C=C2/C(=O)N(c3ccc(OC)cc3)C(=S)N2CC(=O)OC)cc1OCC,12*,4%,-4%,0%,-2%,30*
Cc1c(NC(=O)c2ccco2)cccc1-c1nc2cccnc2s1,31,5%,-1%,-1%,-6%,16*
CN1CCC(=O)N([C@H](CO)c2ccccc2)CC1,15,0%,5%,-5%,16%,18*
